Experimental data taken from PubChem BioAssay (Tox21).
Records with an inconclusive call do not appear. Activity calls are given as the source filed them. Unless noted, calls come from the whole dose curve; as a rule, active = well fitted curve in the direction sought with a large enough effect in the repeat runs; inconclusive = weak or mixed curves; inactive = flat fitted curve, though single readings scatter.

Columns and labels:
[1] = qHTS assay to test for compound auto fluorescence at 535 nm (green) in HEK293 cells (AID 720680)
[2] = qHTS assay to test for compound auto fluorescence at 460 nm (blue) in HEK293 cell free culture (AID 720681)
Procedure, shortened: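 Blue fluorescence (Ex 405/Em 460 nm, triamterene-equivalent) was read immediately after pin transfer of compound or DMSO into medium (DMEM, 10% FBS) without cells.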

[3] = qHTS assay to test for compound auto fluorescence at 535 nm (green) in HEK293 cell free culture (AID 720682)
Procedure, shortened: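 DMEM + 10% FBS, cell-free; cpd or DMSO pinned in; Ex485/Em535 read; output as fluorescein-equivalent signal.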

[4] = qHTS assay to test for compound auto fluorescence at 590 nm (red) in HEK293 cell free culture (AID 720683)
Procedure, shortened: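 Red-channel autofluorescence of compounds in culture medium (DMEM, 10% FBS), no cells, measured at 540/590 nm. Rose Bengal sodium is the reference fluorophore for equivalence.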

[5] = qHTS assay to test for compound auto fluorescence at 590 nm (red) in HepG2 cell free culture (AID 720684)
Procedure, shortened: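 Steps: dispense MEM/10% FBS medium, no cells; pin compound or DMSO vehicle; read red channel, Ex/Em 540/590 nm. Output given as Rose Bengal sodium equivalents.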

[6] = qHTS assay to test for compound auto fluorescence at 460 nm (blue) in HepG2 cell free culture (AID 720685)
Procedure, shortened: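 Compound (23 nL) or DMSO pinned into cell-free MEM with 10% FBS; blue fluorescence read at 405/460 nm excitation/emission, expressed as auto-fluorescence equivalency to triamterene.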

[7] = qHTS assay to test for compound auto fluorescence at 535 nm (green) in HepG2 cell free culture (AID 720686)
[8] = qHTS assay to test for compound auto fluorescence at 460 nm (blue) in HepG2 cells (AID 720687)
Procedure, shortened: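 Blue-channel autofluorescence (Ex/Em 405/460 nm, triamterene-equivalent) was measured after 1 hr compound exposure at 37 C, 5% CO2. Cells were HepG2, plated overnight at 37 C in MEM plus 10% FBS.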

[9] = target: Glucocorticoid receptor (Homo sapiens) (UniProt P04150); test: qHTS assay to identify small molecule agonists of the glucocorticoid receptor (GR) signaling pathway (AID 720691; active = well fitted activation curve with a large enough effect in the signal ratio in the repeat runs, not every such curve was filed as active; the % refers to the signal ratio)
Procedure, shortened: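 qHTS in GR-bla HeLa cells: 4 h settling at 37 C/5% CO2, 18 h compound incubation at 37 C, 2 h LiveBLAzer B/G FRET substrate at room temperature, fluorescence intensity measured.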

[10] = target: Glucocorticoid receptor (Homo sapiens) (UniProt P04150); test: qHTS assay to identify small molecule antagonists of the glucocorticoid receptor (GR) signaling pathway (AID 720692; active = well fitted inhibition curve with a large enough effect in the signal ratio in the repeat runs, not every such curve was filed as active; the % refers to the signal ratio)
Procedure, shortened: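 Inhibition of glucocorticoid signalling is measured in HeLa cells with a GRE-controlled beta-lactamase reporter; cells are co-treated with compound and 5 nM dexamethasone (final) for 18 h before FRET substrate readout.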
% is set by controls: 0 for no effect and ±100 for the full control effect.

Sequence of Glucocorticoid receptor (Homo sapiens) (P04150 whole entry, looked up): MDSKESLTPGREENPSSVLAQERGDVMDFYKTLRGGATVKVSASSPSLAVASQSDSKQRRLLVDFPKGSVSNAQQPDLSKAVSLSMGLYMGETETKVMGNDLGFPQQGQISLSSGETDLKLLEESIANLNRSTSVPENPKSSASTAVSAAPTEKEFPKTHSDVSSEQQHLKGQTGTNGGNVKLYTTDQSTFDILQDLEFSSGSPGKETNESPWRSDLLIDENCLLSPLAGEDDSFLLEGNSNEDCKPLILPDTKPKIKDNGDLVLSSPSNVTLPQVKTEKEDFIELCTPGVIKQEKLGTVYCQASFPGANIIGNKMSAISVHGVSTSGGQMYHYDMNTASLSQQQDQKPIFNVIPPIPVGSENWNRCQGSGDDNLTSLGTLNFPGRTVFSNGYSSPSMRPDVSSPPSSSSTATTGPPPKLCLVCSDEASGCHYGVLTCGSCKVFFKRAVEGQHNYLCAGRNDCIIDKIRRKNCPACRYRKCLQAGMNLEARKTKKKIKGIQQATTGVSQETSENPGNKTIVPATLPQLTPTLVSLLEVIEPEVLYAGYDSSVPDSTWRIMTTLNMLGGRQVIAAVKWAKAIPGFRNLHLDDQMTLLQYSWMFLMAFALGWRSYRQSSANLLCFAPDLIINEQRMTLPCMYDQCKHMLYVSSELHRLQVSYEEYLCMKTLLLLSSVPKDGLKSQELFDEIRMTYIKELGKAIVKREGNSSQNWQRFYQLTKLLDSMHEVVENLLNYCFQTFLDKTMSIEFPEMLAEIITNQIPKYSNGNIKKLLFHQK

CNCC[C@@H](Oc1ccccc1C)c1ccccc1
inactive: outcome [1] | Potency [2] | outcome [3] | outcome [4] | outcome [5] | Potency [6] | outcome [7] | Potency [8] | Potency [9] | Potency [10]

CC(C)(C)C(=O)OCOP(=O)(COCCn1cnc2c(N)ncnc21)OCOC(=O)C(C)(C)C
inactive: outcome [1] | Potency [2] | outcome [3] | outcome [4] | outcome [5] | Potency [6] | outcome [7] | Potency [8] | Potency [9] | Potency [10]

NCc1ccccc1
inactive: outcome [1] | Potency [2] | outcome [3] | outcome [4] | outcome [5] | Potency [6] | outcome [7] | Potency [8] | Potency [9] | Potency [10]

CCCCOC(O)CC (stereo not given)
inactive: outcome [1] | Potency [2] | outcome [3] | outcome [4] | outcome [5] | Potency [6] | outcome [7] | Potency [8] | Potency [9] | Potency [10]

Cc1cccc(OCCOc2cccc(C)c2)c1
inactive: outcome [1] | Potency [2] | outcome [3] | outcome [4] | outcome [5] | Potency [6] | outcome [7] | Potency [8] | Potency [9] | Potency [10]

O=C(/C=C/c1ccc(O)c(O)c1)O[C@@H]1C[C@](O)(C(=O)O)C[C@@H](O)[C@H]1O
inactive: outcome [1] | Potency [2] | outcome [3] | outcome [4] | outcome [5] | Potency [6] | outcome [7] | Potency [8] | Potency [9] | Potency [10]

N#CCc1cccc(C(F)(F)F)c1
inactive: outcome [1] | Potency [2] | outcome [3] | outcome [4] | outcome [5] | Potency [6] | outcome [7] | Potency [8] | Potency [9] | Potency [10]

CC[C@H](C)[C@@H](C(=O)O)n1sc2ccccc2c1=O
inactive: outcome [1] | Potency [2] | outcome [3] | outcome [4] | outcome [5] | Potency [6] | outcome [7] | Potency [8] | Potency [9] | Potency [10]

Cc1ccc(C)o1
inactive: outcome [1] | Potency [2] | outcome [3] | outcome [4] | outcome [5] | Potency [6] | outcome [7] | Potency [8] | Potency [9] | Potency [10]

CCOC(=O)CC(=O)c1cc(F)c(Cl)nc1Cl
inactive: outcome [1] | Potency [2] | outcome [3] | outcome [4] | outcome [5] | Potency [6] | outcome [7] | Potency [8] | Potency [9] | Potency [10]

Oc1ccc(Sc2ccc(O)cc2)cc1
inactive: outcome [1] | Potency [2] | outcome [3] | outcome [4] | outcome [5] | Potency [6] | outcome [7] | Potency [8] | Potency [9] | Potency [10]

O=C(Nc1ccccc1)OCC(CN1CCCCC1)OC(=O)Nc1ccccc1 (stereo not given)
inactive: fluorescence, % of fluorescein [1] 0.0795% [at 18.6 µM] | fluorescence, % of fluorescent control [2] -0.0858% [at 18.6 µM] | activity change [3] 0.0431% [at 18.6 µM] | fluorescence, % of fluorescent control [4] 0.0296% [at 18.6 µM] | fluorescence, % of Rose Bengal [5] 0.0349% [at 18.6 µM] | fluorescence, % of fluorescent control [6] -0.044% [at 18.6 µM] | fluorescence, % of fluorescein control [7] 0.0354% [at 18.6 µM] | fluorescence, % of fluorescent control [8] -0.0488% [at 18.6 µM] | Potency [9] | Potency [10]

Cn1c(=O)c2c(ncn2CC(O)CO)n(C)c1=O (stereo not given)
inactive: fluorescence, % of fluorescein [1] -0.0383% [at 18.6 µM] | fluorescence, % of fluorescent control [2] -0.0654% [at 18.6 µM] | activity change [3] -0.0177% [at 18.6 µM] | fluorescence, % of fluorescent control [4] 0.293% [at 18.6 µM] | fluorescence, % of Rose Bengal [5] -0.139% [at 18.6 µM] | fluorescence, % of fluorescent control [6] -0.106% [at 18.6 µM] | fluorescence, % of fluorescein control [7] -0.0139% [at 18.6 µM] | fluorescence, % of fluorescent control [8] -0.0218% [at 18.6 µM] | Potency [9] | Potency [10]

Nc1nc(N)c(-c2ccccc2)s1
inactive: outcome [1] | Potency [2] | outcome [3] | outcome [4] | outcome [5] | Potency [6] | outcome [7] | Potency [8] | Potency [9] | Potency [10]

Oc1ccc(C(O)CNCCCCCCNCC(O)c2ccc(O)c(O)c2)cc1O (stereo not given)
inactive: outcome [1] | Potency [2] | outcome [3] | outcome [4] | outcome [5] | Potency [6] | outcome [7] | Potency [8] | Potency [9] | Potency [10]

C1CCC2OC2C1 (stereo not given)
inactive: outcome [1] | Potency [2] | outcome [3] | outcome [4] | outcome [5] | Potency [6] | outcome [7] | Potency [8] | Potency [9] | Potency [10]

O=S(=O)(O)c1ccc(O)c2ncccc12
inactive: outcome [1] | Potency [2] | outcome [3] | outcome [4] | outcome [5] | Potency [6] | outcome [7] | Potency [8] | Potency [9] | Potency [10]

CN(C)CCCOc1nn(Cc2ccccc2)c2ccccc12
inactive: fluorescence, % of fluorescein [1] 0.0226% [at 18.6 µM] | fluorescence, % of fluorescent control [2] -0.101% [at 18.6 µM] | activity change [3] -0.0035% [at 18.6 µM] | fluorescence, % of fluorescent control [4] 0.117% [at 18.6 µM] | fluorescence, % of Rose Bengal [5] -0.0465% [at 18.6 µM] | fluorescence, % of fluorescent control [6] -0.0147% [at 18.6 µM] | fluorescence, % of fluorescein control [7] 0.0194% [at 18.6 µM] | fluorescence, % of fluorescent control [8] -0.0064% [at 18.6 µM] | Potency [9] | Potency [10]

C=Cc1c(C)c2cc3[nH]c(cc4nc(cc5nc(cc1[nH]2)C(C)=C5CCC(=O)O)C(CCC(=O)O)=C4C)c(C)c3C=C
inactive: outcome [1] | Potency [2] | outcome [3] | outcome [4] | outcome [5] | Potency [6] | outcome [7] | Potency [8] | Potency [9] | Potency [10]

CCCC(=O)OCC
inactive: outcome [1] | Potency [2] | outcome [3] | outcome [4] | outcome [5] | Potency [6] | outcome [7] | Potency [8] | Potency [9] | Potency [10]

CCCCCOC(=O)COc1cc(N2C(=O)C3=C(CCCC3)C2=O)c(F)cc1Cl
inactive: outcome [1] | Potency [2] | outcome [3] | outcome [4] | outcome [5] | Potency [6] | outcome [7] | Potency [8] | Potency [9] | Potency [10]
